High-throughput results (PubChem)
SARS PLP yeast: qHTS of Yeast-based Assay for SARS-CoV PLP; AID 485353, 2010; hit rate 0.19% among 330,000; S. cerevisiae expressing SARS-CoV PLpro, growth rescue; Potency, µM (series often up to 32.9 µM), for inactives: at the top dose activity, positive = growth rescue, actives largely listed as activators; note: potency is the fitted concentration of half-maximal effect; 0% is about no effect; nearly all actives have a fitted effect of over 55% in size
Shiga toxin inh: A qHTS for Small Molecule Inhibitors of Shiga Toxin; Vero cells, Shiga toxin protein synthesis inhibition reporter; inhibition, % at 38.7 µM; hit rate 9.2% among 290,000; AID 2315, 2010; in the data active = inhibition mostly above about 28%, no sharp cut-off; inactive = mostly below about 43%; note: 0% is about no effect
NS1 inh: qHTS Assay for Inhibitors of Influenza NS1 Protein Function | Potency, µM (top dose mostly 46.1 µM), inactives show top-dose activity, positive = more growth | hit rate 0.4% among 270,000 | AID 2326, 2010; note: potency is the fitted concentration of half-maximal effect; actives are rising curves; nearly all actives have a fitted effect of over 50% in size
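A cell-based growth assay was used: compounds that relieve NS1-induced slow growth of budding yeast raise OD600. Assay medium was yeast nitrogen base with ammonium sulphate and -URA supplement, pH 6.0, with 2% galactose.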
Cycloheximide cs: Cycloheximide Counterscreen for Small Molecule Inhibitors of Shiga Toxin | cell reporter, cycloheximide protein synthesis inhibition counterscreen | max response, % | hit rate 12% among 300,000; in the data active = max response mostly above about 13%, no sharp cut-off; inactive = mostly below about 14%; note: read at 38.3 µM for the half of the compounds with a filed dose; 0% is about no effect
Numbers without * were called inactive; ? = inconclusive; . = no result shown. Compounds with a hit are over-represented: about 12% of the library has one in this group of screens. Unless noted, calls come from the whole dose curve.

SMILES	SARS PLP yeast	Shiga toxin inh	NS1 inh	Cycloheximide cs
Cc1ccsc1/C=N/NC(=O)C(O)c1ccccc1 (centres undefined)	.	12	14%	9.6*
O=C1C(=O)c2cccc3cccc1c23	-12%	-3	.	-1
CCOCC(=O)Nc1cc(Cl)ccc1C	0%	-5	5%	-2
CCOc1ccc(-c2c(C(=O)N/N=C/C3CC=CCC3)nnn2-c2nonc2N)cc1 (centres undefined)	4%	-4	28%	-4
Brc1ccc(Cn2c(-c3cncs3)nc3ccccc32)cc1	6%	94*	-5%	33*
O=C(NCCc1csc(-c2cccnc2)n1)c1cccc(Cl)c1	-8%	41	-4%	10
O=C(CN(C(=O)Cn1nnc(-c2cccs2)n1)c1ccc2c(c1)OCCO2)NC1CCCCC1	2%	56*	-23%	32*
CC(=O)NC1C(O)O[C@H](C(=O)O)[C@@H](O)[C@@H]1O (some centres undefined)	.	-5	.	14
NC(Cc1ccccc1)c1nc(-c2ccccc2)no1 (centres undefined)	-4%	38*	?	30*
Cc1ccc(OCc2ccc(C(=O)NN)o2)cc1C	0%	31	10%	26*
COc1ccc(Nc2nc(N)nc(CCl)n2)cc1	0%	78*	2%	67*
O=C(Nc1nnc(-c2ccccc2)s1)c1ccccc1F	0%	59*	-43%	74*
CCCc1cc(C(=O)NNC(=S)NCC2CCCO2)cs1 (centres undefined)	7%	6	-3%	14*
O=C(COC(=O)C1CC1)Nc1ccc(N=Nc2ccccc2)cc1	2%	79*	-1%	66*
COc1ccc(N(C(=O)c2snc(C(N)=O)c2N)C(C(=O)NC2CCCCC2)c2ccc(C)o2)cc1 (centres undefined)	0%	-12	12%	-9
COc1cccc2sc3ccc(C#CC4(N)CCCCC4)cc3c(=O)c12	-1%	64*	20%	32*
Cc1cc(CN2CCCC(C(=O)Nc3ccc(-c4nc5ccccc5[nH]4)cc3)C2)n[nH]1 (centres undefined)	5%	42	7%	29*
CCOC(=O)c1c(Cc2ccccc2)c[nH]c1C	-6%	61*	.	31*
CCCCn1nnc(NC(=O)c2ccc(-c3cccc([N+](=O)[O-])c3)o2)n1	-1%	20	-1%	16
CN(C)S(=O)(=O)Oc1ccc(C(=O)Nc2cccc(Cl)c2)cc1	0%	89*	-10%	56*
O=C(NC(=S)NNC(=O)c1ccccc1O)c1ccco1	-56%	-4	-40%	21*
O=C(Cc1ccccc1)Nc1ccc2oc(-c3cccnc3)nc2c1	2%	34*	-5%	21
CCc1ccc(C(=O)COC(=O)c2ccccc2OC)cc1	-4%	133*	-32%	43*
CC(C)Oc1ccc(OCCNC2CCCC2)cc1	-8%	74*	7%	19
Cc1cccc(N/N=C/c2ccccc2O)c1	-39%	98*	18%	101*
SMILES	SARS PLP yeast	Shiga toxin inh	NS1 inh	Cycloheximide cs
CCOC(=O)C1(C)Oc2ccc(S(=O)(=O)CC)cc2NC1=O (centres undefined)	1%	4	-2%	-2
COc1cc(OC)c2c(N)c(C#N)c(C(F)(F)C(F)(F)F)nc2c1	9%	-11	-2%	-3
COc1ccc(NS(=O)(=O)c2ccc3nc(COc4ccc(Cl)c(C)c4)[nH]c3c2)cc1	-11%	-38	20%	-4
CC(=O)Cc1nsc(NC(=O)c2ccc(-c3cccc(C(F)(F)F)c3)o2)n1	1%	-4	6%	-2
O=C(CCn1c(=O)sc2ccccc21)Nc1nccs1	5%	40	-3%	33*
COc1ccc2[nH]cc(C(=O)CN3CCN(C4CCCCC4)CC3)c2c1	0%	-18	6%	-6
CC1CCCN(C(=O)CCc2nnc(-c3ccc4c(c3)OCO4)o2)C1 (centres undefined)	-8%	101*	-6%	37*
N#Cc1cc(NC(=O)c2ccc(F)cc2)c(=O)n2c1[nH]c1ccccc12	1%	-5	0%	-4
Cc1ccc(NC(=O)CN(C)C(=O)CSc2nccn2C)cc1	0%	.	.	.
Cc1cc(-c2onc3ccc(Cl)cc23)ccc1O	-3%	50*	20%	27*
CCCCOC(=O)c1ccc(NC(=O)C(=O)NCc2ccco2)cc1	2%	5	.	-3
